# Assay results: the supplement of paper PMC8728848
# The entries come from a sample that favours the strongest signals as a whole.
# B1: SUN4 (Saccharomyces cerevisiae), P53616 (protein)
# chain: MGSSHHHHHHSSGLVPRGSHNGSIYGDLADFSGPYEKFEDGTIPCGQFPSGQGVIPISWLDEGGWSGVENTDTSTGGSCKEGSYCSYACQPGMSKTQWPSDQPSDGRSIGGLLCKDGYLYRSNTDTDYLCEWGVDAAYVVSELSNDVAICRTDYPGTENMVIPTYVQAGDSLPLTVVDQDTYYTWQGLKTSAQYYVNNAGISVEDACVWGSSSSGVGNWAPLNFGAGSSDGVAYLSLIPNPNNGNALNFNVKIVAADDSSTVNGECIYENGSFSGGSDGCTVSVTAGKAKFVLYN
# Columns and labels:
# Assay in all cases: glycan array binding signal (z-score within array); higher = stronger binding
# Settings in all cases: glycan notation: IUPAC condensed, linker removed
# [1] = molecular target: Fuc(a1-2)Gal(b1-3)GalNAc(b1-3)Gal(a1-4)Gal(b1-4)Glc
# Summary of the method: (§1)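 Glycan array data came from 3228 arrays in the Consortium for Functional Glycomics database, and only arrays with an available protein sequence were kept. Glycan names were put into IUPAC-condensed notation, and columns mapping to the same glycan were averaged. The binding signal is a within-array Z-score, averaged across arrays of one protein sequence run at different concentrations or buffers and across linkers. A negative Z-score can be read as non-binding.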
# [2] = molecular target: Fuc(a1-2)Gal(b1-3)[Fuc(a1-4)]GlcNAc
# Summary of the method: as §1
# [3] = molecular target: Fuc(a1-2)Gal(b1-3)[Fuc(a1-4)]GlcNAc(b1-2)Man(a1-3)[Fuc(a1-2)Gal(b1-3)[Fuc(a1-4)]GlcNAc(b1-2)Man(a1-3)]Man(b1-4)GlcNAc(b1-4)GlcNAc
# Summary of the method: as §1
# [4] = molecular target: Fuc(a1-2)Gal(b1-3)[Fuc(a1-4)]GlcNAc(b1-3)[Gal(b1-4)GlcNAc(b1-6)]Gal(b1-4)Glc
# Summary of the method: as §1
# [5] = molecular target: Fuc(a1-2)Gal(b1-4)GlcNAc(b1-2)Man
# Summary of the method: as §1
# [6] = molecular target: Fuc(a1-2)[Gal(a1-3)]Gal(b1-3)GlcNAc(b1-6)GalNAc
# Summary of the method: as §1
# [7] = molecular target: Fuc(a1-2)[Gal(a1-3)]Gal(b1-4)[Fuc(a1-3)]GlcNAc(b1-3)GalNAc
# Summary of the method: as §1
# [8] = molecular target: Fuc(a1-2)[GalNAc(a1-3)]Gal(b1-3)GlcNAc(b1-6)GalNAc
# Summary of the method: as §1
# [9] = molecular target: Fuc(a1-2)[GalNAc(a1-3)]Gal(b1-4)Glc
# Summary of the method: as §1
# [10] = molecular target: Gal(a1-3)Gal(b1-3)GlcNAc(b1-2)Man(a1-3)[Gal(a1-3)Gal(b1-3)GlcNAc(b1-2)Man(a1-6)]Man(b1-4)GlcNAc(b1-4)GlcNAc
# Summary of the method: as §1
# [11] = molecular target: Gal(a1-3)Gal(b1-3)[Fuc(a1-4)]GlcNAc(b1-2)Man(a1-3)[Gal(a1-3)Gal(b1-3)[Fuc(a1-4)]GlcNAc(b1-2)Man(a1-6)]Man(b1-4)GlcNAc(b1-4)GlcNAc
# Summary of the method: as §1
# [12] = molecular target: Gal(a1-3)Gal(b1-4)[Fuc(a1-3)]GlcNAc(b1-2)Man(a1-3)[Gal(a1-3)Gal(b1-4)[Fuc(a1-3)]GlcNAc(b1-2)Man(a1-6)]Man(b1-4)GlcNAc(b1-4)GlcNAc
# Summary of the method: as §1
# [13] = molecular target: Gal(a1-4)Gal(b1-4)GlcNAc(b1-3)Gal(b1-4)Glc
# Summary of the method: as §1
# [14] = molecular target: Gal(a1-6)Glc
# Summary of the method: as §1
# [15] = molecular target: Gal(b1-3)GalNAc(b1-3)Gal
# Summary of the method: as §1
# [16] = molecular target: Gal(b1-3)GalNAc(b1-3)Gal(a1-4)Gal(b1-4)Glc
# Summary of the method: as §1
# [17] = molecular target: Gal(b1-3)GlcNAc(b1-2)Man(a1-3)[Gal(b1-3)GlcNAc(b1-2)Man(a1-6)]Man(b1-4)GlcNAc(b1-4)[Fuc(a1-6)]GlcNAc
# Summary of the method: as §1
# [18] = molecular target: Gal(b1-3)GlcNAc(b1-3)Gal(b1-4)GlcNAc(b1-2)Man(a1-3)[Gal(b1-3)GlcNAc(b1-3)Gal(b1-4)GlcNAc(b1-2)Man(a1-6)]Man(b1-4)GlcNAc(b1-4)GlcNAc
# Summary of the method: as §1
# [19] = molecular target: Gal(b1-3)GlcNAc(b1-3)Gal(b1-4)[Fuc(a1-3)]GlcNAc(b1-6)[Gal(b1-3)GlcNAc(b1-3)]Gal(b1-4)Glc
# Summary of the method: as §1
# [20] = molecular target: Gal(b1-3)GlcNAc(b1-3)GalNAc
# Summary of the method: as §1
# [21] = molecular target: Gal(b1-3)GlcNAc(b1-6)[Gal(b1-3)]GalNAc
# Summary of the method: as §1
# [22] = molecular target: Gal(b1-3)[Fuc(a1-4)]GlcNAc(b1-6)GalNAc
# Summary of the method: as §1
# [23] = molecular target: Gal(b1-4)Glc6S
# Summary of the method: as §1
# [24] = molecular target: Gal(b1-4)GlcNAc(b1-2)Man(a1-3)[Gal(b1-4)GlcNAc(b1-2)Man(a1-6)]Man(b1-4)GlcNAc(b1-4)[Fuc(a1-6)]GlcNAc
# Summary of the method: as §1
# [25] = molecular target: Gal(b1-4)GlcNAc(b1-2)[Gal(b1-4)GlcNAc(b1-4)]Man(a1-3)[GlcNAc(b1-4)][Gal(b1-4)GlcNAc(b1-2)Man(a1-6)]Man(b1-4)GlcNAc(b1-4)GlcNAc
# Summary of the method: as §1
# [26] = molecular target: Gal(b1-4)GlcNAc(b1-3)Gal(b1-4)GlcNAc(b1-2)Man(a1-3)[Gal(b1-4)GlcNAc(b1-3)Gal(b1-4)GlcNAc(b1-2)Man(a1-6)]Man(b1-4)GlcNAc(b1-4)GlcNAc
# Summary of the method: as §1
# [27] = molecular target: Gal(b1-4)GlcNAc(b1-3)Gal(b1-4)GlcNAc(b1-2)Man(a1-3)[Gal(b1-4)GlcNAc(b1-3)Gal(b1-4)GlcNAc(b1-2)Man(a1-6)]Man(b1-4)GlcNAc(b1-4)[Fuc(a1-6)]GlcNAc
# Summary of the method: as §1
binder,measurement,setting,value
B1,glycan array binding signal (z-score),[1],0.954
same,glycan array binding signal (z-score),[2],-0.752
same,glycan array binding signal (z-score),[3],-0.207
same,glycan array binding signal (z-score),[4],0.297
same,glycan array binding signal (z-score),[5],0.324
same,glycan array binding signal (z-score),[6],-0.368
same,glycan array binding signal (z-score),[7],-0.487
same,glycan array binding signal (z-score),[8],-0.525
same,glycan array binding signal (z-score),[9],-0.935
same,glycan array binding signal (z-score),[10],1.63
same,glycan array binding signal (z-score),[11],1.91
same,glycan array binding signal (z-score),[12],3.09
same,glycan array binding signal (z-score),[13],-0.077
same,glycan array binding signal (z-score),[14],-1.22
same,glycan array binding signal (z-score),[15],-0.668
same,glycan array binding signal (z-score),[16],0.295
same,glycan array binding signal (z-score),[17],-0.257
same,glycan array binding signal (z-score),[18],0.342
same,glycan array binding signal (z-score),[19],-0.488
same,glycan array binding signal (z-score),[20],-0.163
same,glycan array binding signal (z-score),[21],0.101
same,glycan array binding signal (z-score),[22],0.835
same,glycan array binding signal (z-score),[23],-0.03
same,glycan array binding signal (z-score),[24],0.829
same,glycan array binding signal (z-score),[25],0.208
same,glycan array binding signal (z-score),[26],2.66
same,glycan array binding signal (z-score),[27],2
